Bioassay records (PubChem)
Sampled rows, rich in hits. Any-hit rate of the full collection: about 2.1%.
Abeta yeast res: A-beta toxicity reversal in yeast | yeast expressing A-beta42, growth rescue, OD600, 48 h; response scale: 0% DMSO, 100% iron-clioquinol control | Potency, µM (highest dose often 46.1 µM), hits mostly activators | actives 0.063% (n = 410,000); also: nearly all actives have a fitted effect of over 55% in size
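Yeast growth medium received pinned compounds, then yeast cells expressing toxic A-beta were added; plates incubated at 30 C for 48 hr. Growth read as absorbance at 600 nm, normalized to DMSO and equimolar FeCl3 plus clioquinol controls.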
TDP-43 yeast inh: rescues yeast growth from TDP-43 toxicity; TDP-43 expressing yeast growth rescue, BacTiter-Glo, 24 h; Potency, µM (series often up to 46.1 µM), without a hit: at the highest dose growth rescue (activation), most hits filed as activators; actives 1.8% (n = 410,000); AID 652104; also: % of control where 0% means no effect; nearly all actives have a fitted effect of over 50% in size
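Readout is BacTiter-Glo luminescence of cell growth, so inhibitors register as activators. TDP-43-expressing yeast at OD600=0.02 in galactose medium, after raffinose pregrowth to mid-log, were incubated with compound for 24 hr at 30 deg C.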
aSyn yeast inh: rescues yeast growth from alpha-synuclein toxicity | Yeast expressing alpha-synuclein, growth rescue, BacTiter-Glo, 24 h | Potency, µM (highest dose often 46.1 µM), for inactives: top-dose growth rescue (activation), hits mostly activators | actives 0.14% (n = 370,000); also: % of control where 0% means no effect; nearly all actives have a fitted effect of over 65% in size
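Galactose-induced alpha-syn yeast (OD600=0.02, raffinose-pregrown) + pinned cpd, 24 hr, 30 deg C; growth by BacTiter-Glo luminescence. Growth restoration scores as activation.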
FUS yeast rescue: rescues growth of FUS-expressing yeast; S. cerevisiae FUS-expressing, growth rescue, OD600, 24 h; Potency, µM (titrated, usually from 76.6 µM), usual class: activators; actives 0.24% (n = 390,000); AID 1347120;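 also: plate controls were DMSO vehicle for no effect and reference control for full effect; nearly all actives have a fitted effect of over 55% in size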
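Absorbance at 600 nm, taken 24hr after compound addition, measured rescue of FUS-yeast growth at 30C. Induction used 2% galactose with seeding at OD 0.005. Controls: CP55940 from 92uM final, DMSO only.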
Numbers without * were called inactive; i = inactive; u = inconclusive; x = no result given. Calls follow the shape of the dose curve; as a rule, active = well fitted curve in the direction sought with a large enough effect; inconclusive = small, poorly fitted or top-dose-only effect, or another doubt; inactive = no such curve, though single readings can be large; an effect the other way counts as inactive or inconclusive. Potency is read from the fitted curve at half-maximal effect.

SMILES	Abeta yeast res	TDP-43 yeast inh	aSyn yeast inh	FUS yeast rescue
COCCCNC(=O)C[C@H]1C[C@@]2(C(=O)OC)C(=C[C@H](C(C)C)O[C@@H]2C2CC2)N(Cc2ccc(Cl)cc2Cl)C1=O	x	x	x	28µM*
COc1cccc(C(=O)N2CCC(Oc3cccnc3)CC2)c1	x	x	x	i
OC(C[n+]1ccccc1Cl)c1ccccc1 (configuration not stated)	x	x	3%	x
O=C(CSc1ccc(Cl)cc1)N/N=C/c1ccc([N+](=O)[O-])o1	i	13µM*	1%	i
Clc1ccc(Cn2cc3c(n2)-c2cc4ccccc4n2C3)cc1	x	x	0%	x
CC1=CC(c2ccccc2)NC(=S)N1 (configuration not stated)	i	5%	-1%	x
CC(=O)c1ccc(NC(=O)c2ccc(-c3ccc(Cl)cc3)o2)cc1	i	11µM*	x	i
CCN(CC)CCCNc1sc(S(=O)(=O)c2ccccc2)nc1S(=O)(=O)c1ccc(Cl)cc1	i	25%	x	i
CCc1sc(C(=O)NCc2ccco2)cc1Br	i	16µM*	-12%	i
O=C(NCc1ccc2c(c1)OCO2)c1ccc2c(c1)OCCO2	u	25µM*	-23%	i
CNC(=S)N/N=C1\CC(c2ccccc2)Oc2ccccc21 (configuration not stated)	i	22µM*	-1%	i
COc1cccc(CNS(=O)(=O)/C=C/c2ccc3c(c2)OCO3)c1	i	16µM*	2%	i
N#CCC[C@H]1CC[C@]2(CCCN(C(=O)C3CCCCC3)C2)O1	x	x	x	i
O=C1C=C(c2ccc3ccccc3c2)C[C@@H](c2ccc(Cl)cc2)C1	i	15%	12%	i
N#Cc1nc(/C=C/c2ccc(F)cc2)oc1N1CCCCCC1	i	11µM*	x	i
Cc1cc(=O)n(CC(=O)N2CCN(c3ccccc3F)CC2)c2c1c(C)nn2C	i	u	x	i
O=C(NCc1cccnc1)O[C@H]1CC[C@@]23CCCN2C(=O)CCC[C@H]3C1	x	x	x	i
COC(=O)[C@@]1(Cc2ccc(F)cc2)[C@H]2c3cc(C(=O)N(C)C)n(CCc4c[nH]c5ccc(O)cc45)c3C[C@H]2CN1C(=O)c1ccccc1	i	28%	-1%	16µM*
Cc1cccc2sc(N3CCN(C(=O)c4ccco4)CC3)nc12	i	11µM*	x	i
CCCCCN1CCCCC(NC(=O)c2ccccc2OC)C1=O (configuration not stated)	x	x	x	i
CC(=O)Nc1cc(-c2ccc(F)cc2)cn2c(-c3ccc(F)c(Cl)c3)cnc12	i	20µM*	-15%	i
CCCC[C@H](C(=O)N(CC)c1ccccc1)[C@@H](O)c1ccc(Cl)cc1	x	x	x	i
Cc1ccccc1-c1nc(C(=O)NCC2CCCO2)cc2c1[nH]c1ccccc12 (configuration not stated)	i	10µM*	6%	i
CCCC(=O)N1CCC1(C)C(=O)NS(=O)(=O)c1ccc(OC)cc1 (configuration not stated)	i	-5%	-12%	i
Fc1ccc(-c2cc(-c3nnc4sc(-c5cccs5)nn34)[nH]n2)cc1	x	x	x	i
SMILES	Abeta yeast res	TDP-43 yeast inh	aSyn yeast inh	FUS yeast rescue
CN(C)C(=O)c1ccc(NC(=O)c2ccc(-c3ccc(Cl)cc3)o2)cc1	i	u	-8%	x
Cc1cc(-c2n[nH]c(=S)n2N=Cc2ccc(-c3ccccc3)cc2)n[nH]1	x	x	x	i
CC(C)c1ccc(C2CC(c3ccc(Br)cc3)=NN2C(N)=S)cc1 (configuration not stated)	10µM*	-6%	-13%	i
CCOc1ccc(CCN2C(=S)N([C@@H](Cc3ccc(O)cc3)CN3CCC[C@@H]3CN3C(=S)NC[C@@H]3Cc3ccccc3)C[C@@H]2Cc2ccccc2)cc1	i	0%	-29%	u
COc1ccc(-c2nc(CCNC(=O)c3cccs3)cs2)cc1	i	u	-31%	i
c1ccc(Oc2ncnc3sccc23)cc1	i	11µM*	-1%	i
COc1cccc(Cn2c(Cn3c(-c4cnccn4)nc4ccccc43)nc3ccccc32)c1	i	1%	2%	i
NCCN1CCN(S(=O)(=O)c2ccc3c(c2)CCN3C(=O)C2CCC2)CC1	x	x	x	i
CCn1c(-c2cccc(Br)c2)n[nH]c1=S	i	20µM*	0%	i
O=S(=O)(NCc1csc(-c2cccnc2)n1)c1ccc2c(c1)OCCO2	i	13%	4%	i
COC(=O)[C@@]12C[C@@H](CC(=O)NCc3ccc(OC)c(OC)c3)C(=O)N(Cc3ccc4c(c3)OCO4)C1=CCC(C)(C)C2	i	-2%	-1%	13µM*
CCCCCCCNC1=CC(=O)CC(c2ccccc2)C1 (configuration not stated)	i	20µM*	17%	i
Cc1nc(Nc2ccccc2)sc1-c1ccccc1	i	20µM*	-7%	x
CCOC(=O)C1CCN(S(=O)(=O)c2cc(-c3cc(C)no3)ccc2C)CC1	i	26%	x	i
C[C@H](NC(=O)c1[nH]cnc1C(=O)Nc1ccccc1)c1ccccc1	i	25µM*	-26%	i
Cc1ccc2c(c1)-c1ccccc1S(=O)(=O)N2	i	u	13µM*	x
Brc1ccc(OCc2nnnn2-c2ccccc2)cc1	i	22µM*	-9%	i
COc1cccc(/C=C2\CC3(OC(=O)c4cccc(F)c4)CCCN2C3)c1 (configuration not stated)	x	x	x	i
CNc1ccc(C=C2C=CC=C2)cc1	x	x	1%	x
CC(C)NC(=O)COC(=O)c1cncc(Br)c1	i	-10%	1%	i
O=C(NC1CCCC1)c1ccc(COc2ccccc2)o1	x	x	x	i
COc1ccc(-c2csc(CCn3nc(C)cc3C)n2)cc1OC	i	24%	22%	i
O=C(C1COc2ccccc2O1)N1CCN(c2nc3c(F)cccc3s2)CC1 (configuration not stated)	13µM*	10µM*	x	i
O=C1C=C(c2ccc(-c3ccccc3)c(F)c2)C[C@@H](c2ccc(F)cc2)C1	i	12%	1%	i
O=C(Nc1cccc(-c2nc3cccnc3s2)c1)c1ccco1	i	10µM*	-7%	i
CC(C)c1ccc2oc(-c3cc(NC(=O)c4cccnc4)ccc3Cl)nc2c1	i	16µM*	x	i
N#CC1=C(N2CCCCC2)c2cc3c(n2C1=O)CCCC3	i	14µM*	4%	i
